# In all, about 1,100 compounds went through this assay and about 390 (35%) were called active. About 30% were inconclusive and are not listed. Calls come from the whole dose curve; as a rule, active = well fitted inhibition curve with a large enough effect; inconclusive = small, poorly fitted or top-dose-only effect; inactive = flat fitted curve, though single readings scatter. The list shows a part of the results.
# Target: Luciferin 4-monooxygenase (Photinus pyralis) (UniProt P08659)
# Assay: qHTS of Nrf2 Activators: Hit Validation in Secondary FLuc Assay; note: nearly all actives have a fitted effect of over 65% in size
# Details: firefly luciferase inhibition counter-screen, luminescence; series mostly up to 57.5 µM
# In short: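 Counter-screen on purified firefly luciferase with ATP and D-luciferin at Km concentrations; compounds flagged if they inhibit the enzyme, indicating possible reporter stabilization rather than ARE activation.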
# Potency is the fitted concentration of half-maximal effect.
row,Compound,Potency
1,C[C@H]1CCC[C@]2(C)C[C@H]3OC(=O)C(CN4CCCCCC4)[C@H]3C=C12 (stereo partly drawn),inactive
2,CCCN(C(=O)c1ccco1)c1nnc(-c2ccccc2C)s1,6.75 µM (active)
3,C(=Cc1cnnc2ccccc12)c1ccccc1,3.38 µM (active)
4,COc1ccc([N+](=O)[O-])cc1NC(=O)c1ccco1,inactive
5,O=C(Nc1ccccc1C(=O)N/N=C/c1ccco1)c1ccc(F)cc1,4.78 µM (active)
6,COC(CN(C(=O)CCl)C(C(=O)NC1CCCCC1)c1ccccc1C)OC (stereo not drawn),inactive
7,COc1ccc(S(=O)(=O)N2CCN(C(=O)c3ccc([N+](=O)[O-])o3)CC2)cc1,inactive
8,Cc1ccc(NC(=O)CC2S/C(=N/N=C/c3ccco3)NC2=O)cc1Cl (stereo not drawn),inactive
9,O=C(NCc1ccccc1)c1c(Cl)nc(Cl)c(Cl)c1Cl,inactive
10,FC(F)(F)c1cc(-c2ccco2)nc(NCc2ccco2)n1,inactive
11,Cc1nc2sc(C(=O)c3ccccc3)c(N)c2c2c1CCCC2,1.9 µM (active)
12,O=C(O)c1ccc2c(=O)n3c(nc2c1)/C(=C/c1cccc(Cl)c1Cl)CC3,inactive
13,CN1CCN(C(=O)CCN2C(=O)/C(=C/c3cccc(Br)c3)SC2=S)CC1,inactive
14,Cc1ccc(C(=O)Nc2nc(-c3ccco3)c(-c3ccco3)s2)o1,7.57 µM (active)
15,CN(C)c1oc(/C=C/c2ccccc2)nc1C#N,8.49 µM (active)
16,Cc1csc2nc(NC(=O)c3ccccc3)sc(=O)c12,2.39 µM (active)
17,Fc1cccc(Cc2c(-c3ccco3)nc3c4ccccc4ccn23)c1,0.379 µM (active)
18,N#C/C(=C\c1c(Oc2ccc(Cl)cc2)nc2ccccn2c1=O)C(=O)NC1CCS(=O)(=O)C1 (stereo not drawn),inactive
19,CCc1nc(N)c(C#N)c(-c2ccco2)c1C,inactive
20,O=C(N/N=C/c1ccco1)Nc1ccccc1,10.7 µM (active)
21,COc1ccc(N(CCCN2C(=O)c3cccc4cccc(c34)C2=O)C(=O)c2ccncc2)cc1,inactive
22,Cc1ccc(N=C/C(C(=O)C(F)(F)F)=C(\O)c2ccco2)cc1Cl,3.01 µM (active)
23,Cc1cc(NCc2ccco2)n2c(nc3ccccc32)c1C#N,inactive

row,Compound,Potency
1,COc1ccccc1Cc1c(-c2ccco2)nc2ccc(Cl)cn12,2.39 µM (active)
2,O=C(Nc1ccc(Br)c(Cl)c1)c1ccco1,5.36 µM (active)
3,O=C(N/N=C\c1ccco1)Nc1cccc(Cl)c1,8.49 µM (active)
4,O=C(NCc1ccco1)c1n[nH]c(=O)c2ccccc12,inactive
5,COc1ccc(N=Nc2ccc(O)c3ncccc23)cc1,9.53 µM (active)
6,CCCNc1ccc(-c2nc(-c3ccco3)no2)cc1[N+](=O)[O-],0.169 µM (active)
7,O=C(NCC1CCCO1)c1ccc([N+](=O)[O-])o1 (stereo not drawn),inactive
8,O=[N+]([O-])c1ccc(Cl)c(/C=N/n2c(-c3ccncc3)n[nH]c2=S)c1,1.9 µM (active)
9,COc1ccccc1-c1nnc(NC(C)=O)s1,2.69 µM (active)
10,Oc1[nH]c2ccccc2c1N=NC(=S)N1CCOCC1,9.53 µM (active)
11,Fc1ccc2nc(Nc3nc4c(F)cc(F)cc4s3)sc2c1,6.75 µM (active)
12,O=C(NC(=S)Nc1ccc(Cl)cn1)c1cccs1,0.151 µM (active)
13,COc1ccc(S(=O)(=O)NCCc2csc3nc(-c4ccc(Cl)cc4)nn23)cc1C,inactive
14,Cn1c(NCc2ccc3occc3c2)nc2cc(-c3cccc(C(F)(F)F)c3)sc2c1=O,inactive
15,CCc1cc2c(NCc3ccco3)ncnc2s1,inactive
16,COC(=O)c1sccc1NC(=O)c1ccc(Br)s1,inactive
17,O=C(N/N=C/c1cn[nH]c1-c1ccccc1)c1ccco1,inactive
18,Cc1ncc(N=Nc2ccccc2)c(-c2ccccc2)n1,inactive
19,Cc1csc(NC(=O)Nc2ccccc2[N+](=O)[O-])n1,2.69 µM (active)
20,O=C(/C=C/c1cccs1)c1ccco1,9.53 µM (active)
21,Cc1csc(-c2ccc3cc(Cl)cc(Cl)c3n2)n1,2.69 µM (active)
22,Cn1c(=O)n(CCc2ccccc2)c(=O)c2c1nc1n2CCN1Cc1ccco1,inactive
23,COc1ccccc1NC(=O)/C=C\c1ccco1,10.7 µM (active)

row,Compound,Potency
1,N#CC1CC(c2ccccc2)=NN1c1ccccc1[N+](=O)[O-] (stereo not drawn),3.79 µM (active)
2,O=C(N=Nc1c(O)[nH]c2ccccc12)c1ccco1,3.01 µM (active)
3,O=C(NCc1ccco1)c1cc(=O)c2ccccc2o1,inactive
4,O=C1C2C3C=CC(C4CC34)C2C(=O)N1/N=C/c1ccc([N+](=O)[O-])o1 (stereo not drawn),inactive
5,COCCN(C(=O)COC(=O)/C=C/c1ccccc1Cl)c1c(N)n(Cc2ccccc2)c(=O)[nH]c1=O,inactive
6,CC(C)N(C(=O)COC(=O)c1ccccc1C(=O)c1ccc(Cl)c([N+](=O)[O-])c1)C(C)C,inactive
7,O=C(/C=C/c1ccccc1Cl)Nn1cnc2ccccc2c1=O,inactive
8,c1ccc(C2=Nn3c(nnc3-c3ccco3)SC2)cc1,26.9 µM (active)
9,c1ccc(-c2noc(-c3cccc4ccccc34)n2)cc1,0.953 µM (active)
10,C=C1C2=C(C(=O)N1OC)[C@@H](O)[C@@](C)(O)[C@@H](CCCCC)O2,inactive
11,Oc1ccc(Cl)cc1-c1cc(-c2ccco2)[nH]n1,13.5 µM (active)
12,FC(F)(F)c1cc(-c2cccs2)nc(NCc2ccco2)n1,inactive
13,CC(C)(C)c1csc(NC(=O)CCS(=O)(=O)c2ccc(F)cc2)n1,inactive
14,c1ccc(N2CC3CCc4ccccc4C3=N2)cc1 (stereo not drawn),3.01 µM (active)
15,CNc1ccc(Br)cc(C(=O)/C=C/c2ccc(Cl)cc2Cl)c1=O,4.78 µM (active)
16,O=C1C(Cl)=C(N2CCN(c3ccccc3[N+](=O)[O-])CC2)C(=O)c2ccccc21,1.2 µM (active)
17,Fc1cc(F)c2nc(Nc3nc4cc5c(cc4s3)OCO5)sc2c1,5.36 µM (active)
18,O=C(Nc1nc2ccccc2[nH]1)c1ccc(Cl)c([N+](=O)[O-])c1,2.69 µM (active)
19,CNc1nc(N)c([N+](=O)[O-])c(Nc2cccc(Cl)c2)n1,inactive
20,Cc1sc(NC(=O)c2ccco2)c(CN2CCCCC2)c1C,inactive
21,O=C(/C=C/c1ccc(-c2ccccc2[N+](=O)[O-])o1)c1ccccc1,5.36 µM (active)
22,CCOC(=O)c1ccccc1N/C=C/C(=O)c1ccccc1,10.7 µM (active)

# Reference: PubChem BioAssay AID651597 (National Center for Advancing Translational Sciences (NCATS), 2012)
